High-throughput results: PubChem BioAssay, SRMLSC
DPM-DC inhibit: inhibitors of Streptococcus pneumoniae diphosphomevalonate decarboxylase; calls only at 10 µM; 65,000 tested, 0.49% active; purified DPM-DC, PK/LDH coupled NADH fluorescence; AID 556;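 active = the 320 compounds with the highest percent inhibition in the single-dose primary screen, excluding strongly autofluorescent ones, cut at about 32% in these data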;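 also: kinetic rate of NADH fluorescence loss reporting ADP formed by the decarboxylase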
PMK inhibit: S. pneumoniae PMK inhibition. purified PMK, PK/LDH-coupled NADH absorbance 340 nm. inhibition, % at 10 µM. 65,000 tested, 0.49% active;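 active = top-ranked compounds by inhibition in the single 10 µM screen, taking a fixed number of the strongest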
Autofluor 339: intrinsic fluorescence of library compounds, ex339/em460 – biochemical, MLSMR library, data from DPM-DC assay, artefact control, profiling panel; AID 709; compound autofluorescence, ex339/em460 nm, NADH buffer; active compounds read high; 1 = no-compound wells, NADH background; 65,000 tested, 5.5% active; fluorescence fold increase at 10 µM;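 active = at 10 µM, mean starting fluorescence two-fold or more over control wells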;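 also: signal is the first read of a kinetic run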
MK inhibit: blocks S. pneumoniae mevalonate kinase; purified MK, PK/LDH-coupled NADH absorbance 340 nm; inhibition, % at 10 µM; 65,000 tested, 0.48% active;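 active = ranked among the strongest by inhibition in the single 10 µM screen, a fixed top-ranked set picked for dose follow-up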
NADH coupling: inhibition of NAD/NADH coupling enzymes, library profiling. coupled PK/LDH NADH assays, four targets. 65,000 tested, 0.02% active. IC50, µM (highest dose often 10 µM);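 active = single-dose screening hits from any of four coupled enzyme assays that gave an IC50 when retested across doses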;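 also: the DPM-DC format reads NADH fluorescence rather than 340 nm absorbance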
Abs 340nm: absorbance at 340 nm | fold change at 10 µM | compound absorbance at 340 nm, fold over control | 65,000 tested, under 10 active | AID 708;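 active = at 10 µM dose, initial 340 nm absorbance at least 2 fold that of control wells; inactive = change under 2 fold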;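 also: initial absorbance extrapolated from kinetic A340 decline of NADH oxidation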
A number is an active result; – = inactive; · = no result given; + = active, no number. Compounds with a hit are over-represented: about 6.8% of the library has one in this group of screens.

SMILES	DPM-DC inhibit	PMK inhibit	Autofluor 339	MK inhibit	NADH coupling	Abs 340nm
CCOc1c(C)cc(-c2ncccc2O)cc1C	–	–	3.8	–	–	–
CC(=O)Nc1cc2c(cc1C(C)=O)OCCO2	·	–	3.6	–	–	–
CC(OC(=O)c1ccccc1NCc1ccco1)C(=O)Nc1ncc(Cl)cc1Cl (centres undefined)	·	–	2.2	–	–	–
CN1CCN(Cc2c(O)c(Cl)cc3c(-c4ccccc4)cc(=O)oc23)CC1	–	–	–	–	–	–
COC(=O)c1cc2nc(-c3ccc(OC)cc3)cc(C(F)(F)F)n2n1	·	–	2.2	–	–	–
CCOc1ccc(C(=O)NCCCN(CC)CC)cc1	–	–	–	–	–	–
Cn1c2ccccc2c2c(C(=O)NCC3CCCO3)cn(C3CCCC3)c(=O)c21 (centres undefined)	·	–	2.1	–	–	–
COCc1cc(C)n(CC(=O)NC(C)c2ccccc2)c(=O)c1C#N (centres undefined)	·	–	3.8	–	–	–
COc1cccc(/C=N/n2c(SC)nnc2-c2ccccc2)c1OC	·	–	2.1	–	–	–
Cc1cccc(-c2cc3nc4c(c(N5CCC6(CC5)OCCO6)n3n2)CCCC4)c1	–	–	–	–	–	–
COc1ccc(C(=O)Nc2ccc3oc(-c4cccc(F)c4)nc3c2)cc1OC	·	–	2.13	–	–	–
COc1cc(C(=O)N2CCN(Cc3ccccc3C(F)(F)F)CC2)cc(OC)c1OC	–	–	–	45	–	–
CCOC(=O)C1CCN(S(=O)(=O)c2cccc(-c3csc(C)n3)c2)CC1	–	–	–	–	–	–
CCC(CO)NCc1ccc2c(c1)n(C)c(=O)n2C (centres undefined)	–	–	–	–	–	–
COc1ccccc1NC(=O)C1=C(C)NC2=C(C(=O)CCC2)C1c1ccc2c(c1)OCO2 (centres undefined)	+	–	2.5	–	–	–
CCOc1ccccc1Oc1c(C)oc2c(CN3CCN(CCO)CC3)c(O)ccc2c1=O	·	–	3.9	–	–	–
COc1ccc(N2CCCn3c2nc2c3c(=O)n(Cc3ccccc3F)c(=O)n2C)c(OC)c1	–	–	–	–	–	–
CCOC(=O)c1cccc(NC(=O)CN2C(=O)C3C4C=CC(C4)C3C2=O)c1 (centres undefined)	–	–	–	–	–	–
Cc1cc(N2CCN(C(=O)c3ccco3)CC2)n2nc(C)c(-c3ccc(Cl)cc3)c2n1	·	–	3.7	–	–	–
Nc1cc(C(F)(F)F)ccc1C(=O)O	·	–	2.1	–	–	–
CCCCn1cnc2c(cnn2-c2ccc(F)cc2)c1=O	–	–	–	–	–	–
Cc1cc(NCCCN2CCOCC2)n2nc(C)c(-c3ccccc3)c2n1	–	–	–	–	–	–
Cc1cc2cc(CN(CCCO)S(=O)(=O)c3cccc4nsnc34)c(=O)[nH]c2cc1C	–	–	–	–	–	–
COc1cc2cc(CN(CCCO)S(=O)(=O)c3ccccc3)c(=O)[nH]c2cc1OC	·	–	3.89	–	–	–
CCOC(=O)c1nc2sc3c(c2c(=O)[nH]1)CCCC3	·	–	2.5	–	–	–
SMILES	DPM-DC inhibit	PMK inhibit	Autofluor 339	MK inhibit	NADH coupling	Abs 340nm
CCN1CCN(C(=O)c2cnn3c(C(F)F)cc(-c4ccc(C)cc4)nc23)CC1	–	–	2.3	–	–	–
COCCN(C(=O)CCC(=O)Nc1ccccn1)C(C(=O)NC1CCCC1)c1ccc(OC)cc1 (centres undefined)	–	–	–	–	–	–
Cc1cc(CN2CCN(CCC#N)CC2)c(O)c(C2(C)CCCCC2)c1	–	–	–	–	–	–
CCOC(=O)c1oc2ccc3c(c2c1C)C(=O)CC1(CCN(C(=O)OCC)CC1)O3	–	–	–	–	–	–
CN1CCN(CCCNC(=O)c2cn(C3CCCCC3)c(=O)c3c2c2ccccc2n3C)CC1	·	–	2.1	–	–	–
O=C(CSc1ccc(-c2nc3ccccc3[nH]2)cn1)N1CCN(C(=O)c2ccco2)CC1	·	–	2.1	–	–	–
CC(C)n1c(-c2ccc(N(C)C)cc2)nc2ccccc21	·	–	3.8	–	–	–
CCCCOC(=O)CSC1=C(C#N)C(c2ccccc2OC)C(C#N)C(=O)N1 (centres undefined)	–	–	–	78	–	–
CC(C)N(C(=O)CSc1nnnn1C1CCCC1)C(C)C	–	–	–	–	–	–
COc1ccc2[nH]cc(C(=O)CN3CCC(C)CC3)c2c1	–	–	–	–	–	–
CCn1c2ccccc2c2cc(CN3CCN(C(=O)c4ccco4)CC3)ccc21	–	30	–	54	–	–
CCn1c(=O)c2cc(C(=O)Nc3cc(C)on3)sc2c2ccccc21	·	–	2.2	–	–	–
Cc1cc(=O)oc2c(CN3CCN(C)CC3)c(O)c(Cl)cc12	·	–	2.49	–	–	–
CCCCCNC(=O)C(C#N)c1nc2ccccc2nc1N1CCCC1 (centres undefined)	–	–	2.44	–	–	–
COc1ccc(C(=O)N2CCC(C(=O)NCc3ccccn3)CC2)cc1	–	–	–	–	–	–
COC(=O)c1ccc2c(=O)n(CCCCCC(=O)NCc3ccccn3)c(=O)[nH]c2c1	–	–	2.5	–	–	–
Cc1cc(C)c2c(n1)nn1c(NCCCN3CCOCC3)cc(C)nc21	·	–	3	–	–	–
CC1CCc2nc(N)c(C#N)c(-c3cccnc3)c2C1 (centres undefined)	–	–	–	–	–	–
COc1ccccc1-c1nnc(SCC(=O)O)n1C	–	–	–	–	–	–
Cc1[nH]c2ccccc2c1-c1nc2ccccc2[nH]1	–	–	–	–	–	–
NC(=O)c1ccc(-c2ncc(-c3ccccc3)o2)cc1	·	–	2.1	–	–	–
COc1ccc(C(CC(=O)O)NC(=O)OC(C)(C)C)cc1 (centres undefined)	–	–	–	–	–	–
Nn1c(SCc2nc3ccccn3c2Br)nnc1-c1cccnc1	–	–	–	–	–	–
CCOc1cc(C(=O)NCCOC)ccc1OC	–	–	–	–	–	–
O=C(CSc1nnc(COc2ccccc2)n1-c1ccccc1)c1cccs1	–	25	–	–	–	–
Cn1c(=N)c(S(=O)(=O)c2ccccc2)cc2c(=O)n3ccccc3nc21	·	–	2.8	–	–	–
O=c1[nH]c2ccsc2c(=O)n1-c1ccc(F)c(Cl)c1	–	–	–	–	–	–
COCCOC(=O)C1=C(C)NC2=C(C(=O)CC(c3cccs3)C2)C1c1ccsc1 (centres undefined)	–	–	2.4	–	–	–
CC1CCCCN1C(=O)CN1C(=O)CN(C)C(=O)c2ccccc21 (centres undefined)	–	–	–	–	–	–
CC(C1CC1)N(C(=O)NC1CCS(=O)(=O)C1)c1ccccc1 (centres undefined)	–	–	–	–	–	–
